# Sampled rows, rich in hits. Any-hit rate of the full collection: about 1.4%.
# p53 reactivation – qHTS assay for re-activators of p53 using a Luc reporter. 320,000 tested, 0.063% active. Potency, µM (titrated, usually from 92.2 µM), for inactives: at the top dose activity change, positive = activation, hits mostly activators. H1299 p53-A138V BP100-luciferase reporter, luminescence, 24 h; also: potency is read from the fitted curve at half-maximal effect; % of control where 0% means no effect; nearly all actives have a fitted effect of over 45% in size
#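 p53-null H1299 cells stably carrying temperature-sensitive p53-A138V and a BP100-luciferase reporter were pinned with compounds (4-point, 1:5 series) and held 24 hrs at 37 deg C. Luminescence was read 10 min after detection reagent.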
# uPA generation – qHTS for Inhibitors of Cell Surface uPA Generation | Potency, µM (titrated, usually from 38.3 µM), for the others: at the highest dose activity change, negative = inhibition, hits mostly inhibitors | cell surface uPA generation assay, qHTS | 330,000 tested, 0.31% active; active = well fitted inhibition curve with a large enough effect; inconclusive = small, poorly fitted or top-dose-only effect; inactive = no such curve, though single readings can be large or run the other way; tested in mouse RAW 264.7 cells; also: potency is read from the fitted curve at half-maximal effect; % is scaled to controls: 0 for no effect and ±100 for the full control effect; nearly all actives have a fitted effect of over 55% in size
# IL2 activator – qHTS of IL-2 Activators; activation, % (series mostly up to about 46 µM); IL-2 activation reporter assay, cell-based qHTS; stimulated with anti-CD3/CD4/CD28 beads; in transgenic mouse T cells; 360,000 tested, 0.065% active; in the data active = activation above about 50%; inconclusive = mostly about 30% to 49%; also: 0% is about no effect
#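 Unstimulated transgenic mouse T cells; 60-min compound exposure; bead-based TCR/CD4/CD28 stimulation; 18 h culture, 37 degrees C; dual fluorescence (EGFP, DsRed) plate cytometry.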
# TCR act – Activators of T cell receptors: qHTS campaign; primary human leukocytes, anti-CD3, IL-2 HTRF, 48 h; Potency, µM (top dose mostly 9.22 µM), without a hit: at the top dose activation of IL-2 secretion, most hits filed as activators; 330,000 tested, under 10 active; AID 504894, 2011; also: % of control where 0% means no effect
#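 TCR engagement came from a-CD3 beads alone, with compounds added to primary human leukocytes for 48 hr. Secreted IL-2 bridged europium cryptate- and d2-labelled anti-IL-2 antibodies, giving FRET emission at 665nm after 320nm excitation.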
# BRCA1 expr act – qHTS Assay to Identify Small Molecule Activators of BRCA1 Expression. 380,000 tested, 1.1% active. MCF7-BRCA1-FFLuc reporter, luminescence, 48 h; response scale: scaled: vehicle 0%, 10 µM genistein 100%. Potency, µM (top dose mostly 46.1 µM), for inactives: top-dose activation, usual class: activators; also: potency is read from the fitted curve at half-maximal effect; nearly all actives have a fitted effect of over 80% in size
#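 Cells: MCF7-BRCA1-FFLuc, 2000/well. Exposure: 48 h, 37 °C, 5% CO2. Read: luminescence, 15 min post-substrate. Controls: genistein 10 microM (maximal activation), DMSO (neutral).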
# * marks the source's active call; other numbers are inactive results; u = inconclusive; x = no result given; [ ] = remark or other dose. Unless noted, calls follow the shape of the dose curve; as a rule, active = well fitted curve in the direction sought with a large enough effect; inconclusive = small, poorly fitted or top-dose-only effect, or another doubt; inactive = no such curve, though single readings can be large; an effect the other way counts as inactive or inconclusive.
SMILES,p53 reactivation,uPA generation,IL2 activator,TCR act,BRCA1 expr act
Nc1nonc1-n1nnc(C(=O)N/N=C/c2ccc(OCc3cccc(Cl)c3)cc2)c1CN1CCCCC1,u,2%,-2,-9%,2.5µM*
C/C(=N\NC(=O)c1ccn(C)n1)c1cccc(NC(=O)c2ccc(C)s2)c1,-6%,-5%,0,-1%[46.1 µM],11µM*
O=C(Nc1ccc(F)cc1F)C1CCN(S(=O)(=O)c2ccc3[nH]c(=O)ccc3c2)CC1,x,x,x,x,18%
Cc1ccc(C(=O)NCc2ccc3c(c2)CCO3)cc1C,2%,-6%,1,4%,-1%
CCCCOc1ccc(CC(=O)N(C)OC)cc1,x,x,x,x,33%
COCOc1cc(O)c(C(=O)/C=C/c2ccccc2)c(OCOC)c1,x,10µM*,0,1%,-15%
Cc1ccc(C)c(N(C)C(=O)C2CCN(S(=O)(=O)c3cccc4nsnc34)CC2)c1,x,x,x,x,-16%
Cc1cc(C(=O)N/N=C/c2ccc([N+](=O)[O-])cc2)c2ccccc2n1,3%,2.8µM*,0,-4%,-54%
O=C(CCNC(=O)c1ccccc1Cl)NCCCSc1ccccc1,6%,-3%,0,x,2%
COc1ccc2c(CNC3CCC(C)CC3)c(C(=O)O)n(Cc3ccc(F)cc3)c2c1 (centres undefined),x,x,x,x,-42%
Cc1cc(C(=O)CN2C(=O)NC3(CCCCC3C)C2=O)c(C)n1Cc1cccs1 (centres undefined),u,5%,-2,-1%[46.1 µM],4.5µM*
CC(C)N1C(=O)C(O)(c2c[nH]c3ccccc23)c2ccccc21 (centres undefined),x,x,x,x,10%
COc1ccc2cc(-c3ccccc3)c(=O)oc2c1,u,-12%,-1,5%,u
O=c1[nH]c2c(-c3nc(-c4ccc(F)cc4)cs3)c(O)cn2c2ccc(Br)cc12,x,x,x,x,-23%
Nc1nc2[nH]cc(CCc3ccc(C(=O)N[C@@H](CCC(=O)O)C(=O)O)cc3)c2c(=O)[nH]1,x,x,x,x,0%
Clc1cccc2sc(N3CCOCC3)nc12,x,0%,5,0%,16µM*
CN1CCN(C(=O)c2cc(COc3ccccc3)on2)[C@@H](c2ccccc2)C1,u,-3%,-2,3%,5µM*
CN(C)C(=O)COc1ccc2cc(-c3ccccc3)c(=O)oc2c1,u,0%,-1,1%,11µM*
Cc1c(C(=O)Nc2cccc([N+](=O)[O-])c2)cnn1-c1ccccc1,-1%,-17%,-1,-2%,2.5µM*
Cc1ccc(CN2C(=O)C(=O)c3cc(C)ccc32)cc1,23%,u,0,-22%,-17%
CCc1cccc(NC(=O)Nc2cccs2)c1,26%,5%,0,2%,11µM*
Cc1cccc2nc(CSc3ccc(Cl)cc3)cn12,7%,3%,-3,1%,4.5µM*
CC(=O)c1cccc(NC(=O)CCc2c(C)nc3c(-c4ccc(F)cc4)c(C)nn3c2C)c1,x,x,x,x,3%
O=C(Nc1ccccc1Cl)C1CCCN(S(=O)(=O)c2cccc3cccnc23)C1 (centres undefined),-7%,-20%,0,-12%,-76%
Cn1c(SCc2ccccc2F)nnc1-c1ccccn1,-2%,-8%,0,-6%,11µM*
SMILES,p53 reactivation,uPA generation,IL2 activator,TCR act,BRCA1 expr act
CN(C)c1ccc(C=NC2CCc3ccccc32)cc1 (centres undefined),x,x,x,x,3%
Cn1nnnc1Sc1ncnc2scc(-c3ccc(Cl)cc3)c12,-48%,u,-1,-5%,-70%
Cc1noc(-c2ccc(NCc3ccccc3)c([N+](=O)[O-])c2)n1,x,x,x,x,22%
O=C(CCc1ccccc1)NCCSc1ccccc1,22%,0%,-1,2%,5.6µM*
CC(C)COc1ccc(-c2nnn(CC(=O)N3CCCC3)n2)cc1,u,3%,1,1%,10µM*
COc1ccc2c(CC(=O)N3CCc4ccccc43)coc2c1,29%,-10%,-2,7%,3.5µM*
OC(c1ccccc1)(c1nc(-c2ccc3c(c2)OCO3)cs1)C(F)(F)F (centres undefined),x,x,0,x,-14%
N#CCCN1CCN(C(=S)c2ccc(-c3ccc(Cl)c(Cl)c3)o2)CC1,4%,8%,0,11%,9%
O=C(c1ccc2c3n(nc2c1)-c1ccc(Cl)cc1CO3)N1CCOCC1,u,-26%,3,3%,6.3µM*
CCc1ccccc1NC(=O)CCNS(=O)(=O)c1ccc2c(c1)CCCC(=O)N2,x,x,x,x,-13%
N#Cc1cccc(NC(=O)Nc2cccs2)c1,-2%,2%,0,-1%,15%
CC(C)c1ccc(/C=N/N2CCCCC2)cc1,1%,1%,3,-5%,0%
CNC(=S)N/N=C/c1ccc(C(C)C)cc1,x,-5%,-1,-15%,5µM*
Cc1cc(C)nc(NC(=O)/C=C/c2ccc(Cl)cc2Cl)c1,u,1%,-1,-3%,6.3µM*
Cc1ccc(C(=O)CSc2nsc(C)c2C#N)cc1,u,-2%,1,0%,6.3µM*
COc1cc(C(=O)Nc2ccc3c(c2)OCCO3)ccc1OC(F)F,u,x,0,x,11µM*
COCc1nc(-c2ccc(-c3ccccc3)nc2OC)no1,19%,-1%,-1,-3%[46.1 µM],10µM*
COc1ccc(NC(=O)Cn2c(=O)n(-c3ccccc3)c(=O)c3c4c(sc32)CCCC4)cc1,x,x,x,x,6%
Cc1ccc(S(=O)(=O)N2CCN(c3nc(-c4cncnc4)nc4ccccc34)CC2)cc1,x,x,x,x,18%
CC(=O)Oc1ccc2occ(C(=O)c3ccccc3)c2c1,x,-1%,1,1%,7.1µM*
O=C(c1cc2cc3ccc(Cl)cc3nc2o1)N1CCN(c2cccc(Cl)c2)CC1,x,x,x,x,-1%
CCn1ccc(C(=O)Nc2ccc(Cl)cn2)n1,u,-14%,-2,0%,2.5µM*
Nc1nnc(SCc2cn3cc(Cl)ccc3n2)s1,4%,-1%,-3,-6%,65%
Cc1ccc(C)c(NC(=O)N2CCc3ccccc3C2)c1,9%,-1%,1,5%,3.5µM*
COC(=O)c1cc(N=Nc2c(C)[nH]c3ccccc23)cc(C(=O)OC)c1,-10%,12%,0,-1%,-1%
CC12CCC(C(=O)Nc3nc4ccc(Br)cc4s3)(OC1=O)C2(C)C (centres undefined),5%,u,1,-5%,8.9µM*
CCN(CC)c1ccc(/C=C2\C=Cc3ccccc32)cc1,x,x,x,x,4.5µM*
CCOC(=O)Nc1sc2c(c1C(N)=O)CCC(C)C2 (centres undefined),1%,-24%,1,9%,-3%

# Bioassay records (PubChem)
